Drawing on PubChem BioAssay (NCI), this text covers growth for 17 compounds.

“And” between values parts separate entries of the source, which are not always exact repeats. Equal entries are not always repeated. The panel holds about 83,000 compounds, 20% with a hit somewhere; the sample as a whole holds those more often.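 For each line, cells grew in 96-well plates with the test compound present at a single concentration for 48 hours.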 The source made the active and inactive calls. Rule for the calls: active = growth percent below 10; inactive = the rest.

Common to all, as to assay: NCI-60 one-dose screen, 48 h (100 = growth as untreated, 0 = no growth, -100 = all killed)
The subject of one experiment is SK-MEL-2 melanoma. The conditions noted are these: 10 µM.
A further experiment concerns SN12C renal. The conditions noted are these: 10 µM.
Another experiment deals with UO-31 renal. The conditions noted are these: 10 µM.
A further experiment concerns TK-10 renal.
A further experiment has as its system ACHN renal. The following applies: 10 µM.
A further experiment deals with CAKI-1 renal. The conditions noted are these: 10 µM.
Another experiment concerns CCRF-CEM leukemia. The conditions noted are these: 10 µM.
For the next experiment, the system named is MOLT-4 leukemia. The following applies: 10 µM.
The next experiment has as its system EKVX NSCLC. The conditions noted are these: 10 µM.
For the next experiment, the system named is A498 renal. The conditions noted are these: 10 µM.

As to `CCN(CC)c1ccc(NC(C(=O)c2ccccc2)c2ccccc2)cc1` (stereo not drawn), the growth is 78.4% (inactive) with SK-MEL-2 melanoma; 1.65% (active) in the experiment on SN12C renal; -24.8% (active) with UO-31 renal; 41% (inactive) in the experiment with TK-10 renal (10 µM); -34.6% (active) in the experiment on ACHN renal; 17.8% (inactive) in the experiment on CAKI-1 renal. Also, the values for the growth in the experiment with CCRF-CEM leukemia and in the experiment with MOLT-4 leukemia were 10.3% (inactive) and 12.8% (inactive), respectively.

`OC(CN1CCCC2CCCCC21)c1cc2ccccc2c2ccccc12` (stereo not drawn): the growth is 42.8% (inactive) in the experiment with SK-MEL-2 melanoma; 42.3% (inactive) in the experiment on EKVX NSCLC; 49.7% (inactive) with SN12C renal; 35.6% (inactive) in the experiment with UO-31 renal; 52.6% (inactive) with TK-10 renal (10 µM); 29.1% (inactive) with ACHN renal. Also, the growth is 41.2% (inactive) in the experiment with CAKI-1 renal, 58.8% (inactive) in the experiment with A498 renal, 68.2% (inactive) with CCRF-CEM leukemia and -1.89% (active) with MOLT-4 leukemia.

On to `O=C1NC(=O)c2cc([N+](=O)[O-])ccc21`, for which the growth with EKVX NSCLC was 103% (inactive); in the experiment on SN12C renal it was 101% (inactive); in the experiment on UO-31 renal, 85.5% (inactive); with TK-10 renal (10 µM) it was 99.3% (inactive); in the experiment with ACHN renal it was 103% (inactive); in the experiment on CAKI-1 renal, 86.4% (inactive). Moreover, the growth was 99.2% (inactive) in the experiment with A498 renal, 45.3% (inactive) in the experiment with CCRF-CEM leukemia and 96.9% (inactive) with MOLT-4 leukemia.

Consider `CCCCCC(C)c1ccc(O)c(C)c1` (stereo not drawn), for which the growth in the experiment with SK-MEL-2 melanoma was 104% (inactive); with EKVX NSCLC it was 108% (inactive); in the experiment on UO-31 renal it was 83.5% (inactive); in the experiment with TK-10 renal (10 µM), 107% (inactive); in the experiment on ACHN renal, 101% (inactive); with CAKI-1 renal it was 103% (inactive). The growth was 81.9% (inactive) in the experiment on A498 renal and 93% (inactive) with MOLT-4 leukemia.

In the case of `O=[N+]([O-])C1=C(c2ccccc2)SC=C(c2ccccc2)S1`, the growth with SK-MEL-2 melanoma was 88.3% (inactive); in the experiment with EKVX NSCLC, 92.3% (inactive); in the experiment on SN12C renal it was 73.7% (inactive); with UO-31 renal, 71.6% (inactive); with TK-10 renal (10 µM) it was 104% (inactive); in the experiment on ACHN renal it was 83.5% (inactive). Also, the growth was 85.5% (inactive) with CAKI-1 renal, 84% (inactive) in the experiment with A498 renal, 14.8% (inactive) in the experiment with CCRF-CEM leukemia and 26.4% (inactive) in the experiment with MOLT-4 leukemia.

Consider `COC(=O)C1=COC(C)C2C[n+]3ccc4c([nH]c5ccccc54)c3CC12` (stereo not drawn), for which the growth in the experiment on EKVX NSCLC is 102% (inactive) and 93% (inactive); with SN12C renal, 95.9% (inactive) and 78.7% (inactive); in the experiment with UO-31 renal it was 79.1% (inactive) and 73.4% (inactive); in the experiment on TK-10 renal (10 µM), 107% (inactive) and 126% (inactive); in the experiment on TK-10 renal (100 µM), 110% (inactive) and 56.8% (inactive); with ACHN renal, 99.7% (inactive) and 88.9% (inactive). Besides, the growth is 101% (inactive) and 94.4% (inactive) with CAKI-1 renal; 72.8% (inactive) and 94.7% (inactive) in the experiment on A498 renal; 97.4% (inactive) and 104% (inactive) in the experiment on CCRF-CEM leukemia; 98.8% (inactive) and 94.3% (inactive) with MOLT-4 leukemia.

Consider `CC(C)(C)CC(C)(C)c1ccc(OCCO)cc1`, for which the growth in the experiment with EKVX NSCLC is 122% (inactive); in the experiment with SN12C renal it was 103% (inactive); in the experiment on UO-31 renal, 88.2% (inactive); with TK-10 renal (10 µM) it was 78.2% (inactive); in the experiment on ACHN renal, 117% (inactive); in the experiment with CAKI-1 renal it was 115% (inactive). The growth is 115% (inactive) in the experiment with A498 renal, 106% (inactive) in the experiment with CCRF-CEM leukemia and 85.4% (inactive) in the experiment with MOLT-4 leukemia.

Regarding `COc1c(O)cc2oc3cc(O)c(CC=C(C)C)c(O)c3c(=O)c2c1CC=C(C)C`, the growth with EKVX NSCLC is 54% (inactive); with SN12C renal, 51.5% (inactive); in the experiment on UO-31 renal, 49.3% (inactive); in the experiment on TK-10 renal (10 µM), 89.1% (inactive); in the experiment with ACHN renal, 58.8% (inactive); in the experiment with CAKI-1 renal it was 56.2% (inactive). Moreover, the growth was 97.2% (inactive) with A498 renal, 47.8% (inactive) in the experiment on CCRF-CEM leukemia and 42.3% (inactive) with MOLT-4 leukemia.

With `Cc1nc(N=C(N)N)nc2ccc3ccccc3c12`, the growth is -22.6% (active) in the experiment on SN12C renal; 5.39% (active) in the experiment with UO-31 renal; 3.86% (active) in the experiment on TK-10 renal (10 µM); 15.1% (inactive) in the experiment with ACHN renal; 75.2% (inactive) in the experiment on CAKI-1 renal; 32.9% (inactive) with A498 renal. Also, the results for the growth with CCRF-CEM leukemia and with MOLT-4 leukemia were -25.9% (active) and -28.2% (active), respectively.

With `CN1CCN(CCCN2c3ccccc3Sc3ccc(C(F)(F)F)cc32)CC1`, the growth was 66.9% (inactive) in the experiment on EKVX NSCLC; 57% (inactive) in the experiment on SN12C renal; 35.1% (inactive) in the experiment on UO-31 renal; 66% (inactive) with TK-10 renal (10 µM); 46.6% (inactive) in the experiment on ACHN renal; 34% (inactive) in the experiment with CAKI-1 renal. The growth with A498 renal was 70.2% (inactive); in the experiment with CCRF-CEM leukemia, 50.2% (inactive); with MOLT-4 leukemia it was 37.6% (inactive).

On to `CCCCCCCCCCSC(=N)N`, for which the growth with EKVX NSCLC was 92.1% (inactive); with SN12C renal it was 60.9% (inactive); in the experiment with UO-31 renal, 53.4% (inactive); in the experiment with TK-10 renal (10 µM), 60% (inactive); with ACHN renal, 50.1% (inactive); with CAKI-1 renal, 46.4% (inactive). In addition, the values for the growth in the experiment with A498 renal, with CCRF-CEM leukemia and with MOLT-4 leukemia were 95.1% (inactive), 51.3% (inactive) and 15.2% (inactive), respectively.

As to `O=C(/C=C/c1ccccn1)c1ccccc1`, the growth in the experiment with EKVX NSCLC was 93.8% (inactive); in the experiment on SN12C renal, 61.2% (inactive); in the experiment with UO-31 renal, 56.5% (inactive); in the experiment with TK-10 renal (10 µM), 19.5% (inactive); in the experiment with ACHN renal, -27.1% (active); with A498 renal it was 78.9% (inactive). Moreover, the growth was -12.6% (active) with CCRF-CEM leukemia and 3.13% (active) with MOLT-4 leukemia.

Regarding `Oc1ccc(N=Nc2ccccn2)c(O)c1`, the growth was 24.1% (inactive) in the experiment on EKVX NSCLC; 20.5% (inactive) with SN12C renal; 5.48% (active) with UO-31 renal; 36.1% (inactive) with TK-10 renal (10 µM); 13.8% (inactive) with ACHN renal; 59.2% (inactive) in the experiment with A498 renal. The growth with CCRF-CEM leukemia was 3.95% (active); with MOLT-4 leukemia, 4.34% (active).

Turning to `CCO/C=C1\SC(=S)N(c2cccc(O)c2)C1=O`, the growth with SN12C renal is 98.1% (inactive); in the experiment on UO-31 renal it was 79.5% (inactive); with TK-10 renal (10 µM) it was 88.3% (inactive); in the experiment with ACHN renal it was 102% (inactive); in the experiment on CAKI-1 renal, 98.9% (inactive); with A498 renal, 118% (inactive). Further, in the experiment on MOLT-4 leukemia, the growth was 96.7% (inactive).

Consider `CCCCCCCCCCCCSC(=NC)NC`, for which the growth in the experiment on EKVX NSCLC is 71.1% (inactive); with SN12C renal it was 39.4% (inactive) and 60.4% (inactive); in the experiment with UO-31 renal it was 35.2% (inactive) and 49.6% (inactive); with TK-10 renal (10 µM), 62.1% (inactive) and 71.2% (inactive); in the experiment on ACHN renal, 43% (inactive) and 86.4% (inactive); with CAKI-1 renal, 45.8% (inactive) and 73.6% (inactive). The growth is 72.3% (inactive) in the experiment with A498 renal; 23.7% (inactive) in the experiment with CCRF-CEM leukemia; 1.27% (active) and 19.1% (inactive) with MOLT-4 leukemia.

Take `CO[C@H](C(=O)[C@@H](O)[C@@H](C)O)[C@@H]1Cc2cc3cc(OC4CC(OC5CC(O)C(O)C(C)O5)C(O)C(C)O4)c(C)c(O)c3c(O)c2C(=O)[C@H]1OC1CC(OC2CC(OC3CC(C)(O)C(O)C(C)O3)C(O)C(C)O2)C(O)C(C)O1` (stereo partly drawn): the growth is 16.8% (inactive) with EKVX NSCLC; 24.8% (inactive) with SN12C renal; -4.43% (active) with UO-31 renal; 9.9% (active) in the experiment with TK-10 renal (10 µM); 3.72% (active) with ACHN renal; 17.2% (inactive) in the experiment with CAKI-1 renal. The growth in the experiment on CCRF-CEM leukemia is 3.86% (active); in the experiment on MOLT-4 leukemia it was 6.22% (active).

On to `O=C(Nc1ccc(C(=O)O)c(O)c1)c1ccccc1`, for which the growth in the experiment with EKVX NSCLC was 98.9% (inactive) and 93.7% (inactive); in the experiment with SN12C renal, 95.2% (inactive) and 101% (inactive); in the experiment with UO-31 renal, 81.3% (inactive) and 88.6% (inactive); in the experiment with TK-10 renal (10 µM) it was 106% (inactive) and 94.5% (inactive); in the experiment with ACHN renal, 96% (inactive) and 96.3% (inactive); with CAKI-1 renal, 102% (inactive) and 85.8% (inactive). For the same compound, the growth in the experiment on A498 renal is 121% (inactive) and 139% (inactive); with CCRF-CEM leukemia it was 130% (inactive) and 124% (inactive); with MOLT-4 leukemia, 109% (inactive) and 119% (inactive).
